Data: PubChem BioAssay (Tox21)
Records with an inconclusive call do not appear. The source made the active and inactive calls. Calls come from the whole dose curve; as a rule, active = well fitted curve in the direction sought with a large enough effect in the repeat runs; inconclusive = weak or mixed curves; inactive = no such curve, though single readings can be large; an effect the other way counts as inactive or inconclusive.

Legend:
[1] = A CellTox Green Cytotoxicity Assay to monitor cytotoxicity in HEK293 cells - 32 hour (AID 1224881); note: nearly all actives have a fitted effect of over 40% in size; note: potency is the fitted concentration of half-maximal effect
Method in brief: (§1)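 Cells (HEK293, 600/well) and dye reagent are dispensed together. After 5 h at 37 C, 23 nL compound is pinned in. Plates stay at 37 C for 40 h with fluorescence read at 0h, 8h, 16h, 24h, 32h and 40h.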

[2] = A CellTox Green Cytotoxicity Assay to monitor cytotoxicity in HepG2 cells - 32 hour (AID 1224883); note: nearly all actives have a fitted effect of over 50% in size; note: potency is the fitted concentration of half-maximal effect
Method in brief: (§2)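 Cells and non-lytic dye reagent are dispensed together (600 HepG2 cells/well) and incubated 5 h before DMSO compound transfer. Kinetic fluorescence is then recorded in the same wells during 40 h at 37 C.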

[3] = A CellTox Green Cytotoxicity Assay to monitor cytotoxicity in HEK293 cells - 8 hour (AID 1224884); note: nearly all actives have a fitted effect of over 35% in size; note: potency is the fitted concentration of half-maximal effect
Method in brief: as §1

[4] = qHTS RealTime-Glo MT Cell Viability Assay in HepG2 cells - 16 hour (AID 1224885); note: nearly all actives have a fitted effect of over 50% in size; note: potency is the fitted concentration of half-maximal effect
Method in brief: (§3)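 HepG2 cells were seeded at 600 cells/well together with NanoLuc luciferase and a cell-permeant prosubstrate, preincubated 5 h at 37 C/5% CO2, then pin-dosed with compounds in DMSO. Nonlytic luminescence from viable cells was read at each time point.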

[5] = qHTS RealTime-Glo MT Cell Viability Assay in HEK293 cells - 24 hour (AID 1224886); note: nearly all actives have a fitted effect of over 50% in size; note: potency is the fitted concentration of half-maximal effect
Method in brief: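 HEK293 cells were seeded at 600 cells/well together with NanoLuc luciferase and cell-permeant prosubstrate, preincubated 5 h at 37 C/5% CO2, then given compound in DMSO by pintool. Luminescence from viable-cell prosubstrate reduction was read repeatedly over 40 h.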

[6] = qHTS RealTime-Glo MT Cell Viability Assay in HEK293 cells - 8 hour (AID 1224887); note: nearly all actives have a fitted effect of over 50% in size; note: potency is the fitted concentration of half-maximal effect
Method in brief: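 Real-time viability in HEK293: signal arises when living cells convert a prosubstrate for NanoLuc in the medium, so luminescence tracks viable cell number. Compound (23 nL, DMSO) added 5 h post-seeding; kinetic reads at 0–40 h, 37 C.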

[7] = A CellTox Green Cytotoxicity Assay to monitor cytotoxicity in HEK293 cells - 16 hour (AID 1224888); note: nearly all actives have a fitted effect of over 35% in size; note: potency is the fitted concentration of half-maximal effect
Method in brief: as §1

[8] = qHTS RealTime-Glo MT Cell Viability Assay in HepG2 cells - 0 hour (AID 1224889); note: nearly all actives have a fitted effect of over 50% in size
Method in brief: as §3

[9] = A CellTox Green Cytotoxicity Assay to monitor cytotoxicity in HepG2 cells - 0 hour (AID 1224882); note: nearly all actives have a fitted effect of over 35% in size
Method in brief: as §2

[10] = A CellTox Green Cytotoxicity Assay to monitor cytotoxicity in HepG2 cells - 8 hour (AID 1224890); note: nearly all actives have a fitted effect of over 45% in size; note: potency is the fitted concentration of half-maximal effect
Method in brief: as §2

Measured: Potency

O=C(c1ccc(F)cc1)C1CCN(CCn2c(=O)[nH]c3ccccc3c2=O)CC1
active: [5] 9.52 µM | [6] 9.52 µM
not listed: [9] | [10]
inactive: all other assays above

N=C1N=C(N)c2ccccc21
active: [5] 24.5 µM
not listed: [2] | [4]
inactive: all other assays above

NC(=O)N1C(=O)C(C(=O)c2cc(Cl)cs2)c2cc(F)c(Cl)cc21 (configuration not stated)
not listed: [2] | [8]
inactive: all other assays above

Cc1[nH]cnc1C[C@H]1CCc2c(C)c3ccccc3n2C1=O
inactive: [9] | [7] | [8]
active: [1] 47.8 µM | [2] 38 µM | [5] 33.8 µM

Cc1c(C)c2c(c(C)c1OC(=O)CCC(=O)O)CC[C@@](C)(CCC[C@H](C)CCC[C@H](C)CCCC(C)C)O2
inactive: [1] | [9] | [3] | [6] | [7] | [10]

CCC(CN)=C(c1ccccc1)c1ccccc1
not listed: [2]
inactive: all other assays above

CCCCCCCC(=O)[O-].CCCCCCCC(=O)[O-].[Zn+2]
not listed: [9]
inactive: all other assays above

Cc1cc(CCN2CCN(c3nsc4ccccc34)CC2)cc2c1NC(=O)CC2(C)C
active: [1] 49 µM | [4] 54.9 µM | [5] 6.92 µM | [6] 21.9 µM | [7] 49 µM
inactive: [9] | [8] | [10]

Cc1cc2c(cc1C(F)(F)F)N(C(=O)Nc1ccc(Oc3cccnc3C)nc1)CC2
not listed: [2] | [5]
inactive: all other assays above

CCCC(C)c1ccccc1O (configuration not stated)
active: [1] 49 µM
inactive: [9] | [3] | [5] | [6] | [8]

O=c1[nH]sc2cc(Cl)ccc12
inactive: [1] | [9] | [3] | [6] | [7] | [8]

CCOc1nc2cccc(C(=O)OC(C)OC(=O)OC3CCCCC3)c2n1Cc1ccc(-c2ccccc2-c2nn[nH]n2)cc1 (configuration not stated)
active: [1] 30.9 µM | [2] 43.6 µM | [5] 9.76 µM | [6] 8.7 µM | [7] 34.6 µM

Clc1ccc2cc3ccccc3cc2c1
not listed: [2] | [5] | [6]
inactive: all other assays above

CC(=O)S[C@@H]1CC2=CC(=O)CC[C@]2(C)[C@H]2CC[C@@]3(C)[C@@H](CC[C@@]34CCC(=O)O4)[C@H]12
inactive: [1] | [9] | [7] | [8] | [10]
active: [2] 54.9 µM

CC(C)C(C)(C)C(C)(C)C(C)(C)S
inactive: [1] | [9] | [2] | [5] | [10]

CCCCCCCCOc1ccccc1C(=O)Nc1ccc(C(=O)OCC[N+](C)(CC)CC)cc1
active: [1] 23.9 µM | [2] 23.9 µM | [3] 23.9 µM | [7] 23.9 µM | [10] 26.8 µM
inactive: [6] | [8]

C[C@H](CCC(=O)O)[C@H]1CC[C@H]2[C@@H]3CC[C@@H]4C[C@H](O)CC[C@]4(C)[C@H]3CC[C@]12C
not listed: [2]
inactive: all other assays above

CCCC/C=C/CCCCO
not listed: [2]
inactive: all other assays above

Fc1ccc([C@@H]2CCNC[C@H]2COc2ccc3c(c2)OCO3)cc1
inactive: [9] | [3] | [6] | [7] | [10]
active: [2] 26.8 µM

CCCCCCCC/C=C\CCCCCCCCOCCO
inactive: [9] | [3] | [7] | [8]
active: [2] 63.7 µM | [5] 3.19 µM

O=C1CCCc2c1cc1ccc3cccc4ccc2c1c34
active: [5] 8.82 µM
not listed: [1] | [6]
inactive: all other assays above

Cc1cc(O)c(Cl)c(C)c1Cl
active: [2] 54.9 µM
inactive: [9] | [4] | [5] | [6] | [8]

O=C1Cc2cc(CCN3CCN(c4nsc5ccccc45)CC3)c(Cl)cc2N1
active: [5] 23.9 µM
inactive: [9] | [8] | [10]

CC(C)OC(=O)c1cc2c(OCC(O)CNC(C)(C)C)cccc2[nH]1 (configuration not stated)
inactive: [9] | [8] | [10]
active: [5] 9.52 µM | [6] 9.52 µM

O=C(Nc1cccc(Cl)c1)OCC#CCCl
active: [4] 43.6 µM | [5] 49 µM | [6] 43.6 µM
not listed: [1] | [2]
inactive: all other assays above

NC(=O)C1(N2CCCCC2)CCN(CCCN2c3ccccc3CCc3ccc(Cl)cc32)CC1
active: [2] 23.9 µM | [4] 23.9 µM | [5] 21.3 µM | [6] 23.9 µM
inactive: [9] | [8]

CCc1cc(SCc2sc(-c3ccc(C(F)(F)F)cc3)nc2CN2CCN(c3ccc(OC)cc3)CC2)ccc1OCC(=O)O
active: [5] 21.9 µM
not listed: [1] | [4] | [6]
inactive: all other assays above

OCc1c[nH]c2ccccc12
inactive: [9] | [4] | [8] | [10]

Fc1ccc(C(c2ccc(F)cc2)N2CCN(C/C=C/c3ccccc3)CC2)cc1
inactive: [9] | [2] | [7] | [8] | [10]

O=CC=C(c1ccccc1)c1ccccc1
active: [5] 17.5 µM
not listed: [1] | [6]
inactive: all other assays above

CCOc1ccc2nc3cc(N)ccc3c(N)c2c1
active: [2] 16.9 µM
not listed: [1] | [4] | [5]
inactive: all other assays above

Oc1ccc(C2(c3ccc(O)cc3)CC3CC2C2CCCC32)cc1 (configuration not stated)
active: [5] 41.9 µM
inactive: [9] | [4] | [7] | [8] | [10]

COc1cccc(N)c1
not listed: [1] | [4]
inactive: all other assays above

O=C1CCCCCN1SSN1CCCCCC1=O
not listed: [1] | [2] | [4]
inactive: all other assays above

O=Cc1cc(O)ccc1Br
not listed: [1] | [2] | [5]
inactive: all other assays above

O=S1(=O)CC(Cl)(Cl)C(Cl)(Cl)C1
active: [2] 7.76 µM | [6] 12.3 µM | [10] 13.8 µM
inactive: [9] | [8]

Nc1c(Cl)cc(Cl)cc1Cl
active: [3] 21.6 µM | [7] 21.6 µM
inactive: [9] | [4] | [5] | [8] | [10]

O=C(Oc1ccccc1)c1ccccc1C(=O)Oc1ccccc1
not listed: [1] | [4] | [8]
inactive: all other assays above

CN(C/C=C/C#CC(C)(C)C)Cc1cccc2ccccc12
inactive: [9] | [2] | [3] | [4] | [8] | [10]

c1cc(C(c2ccc(OCC3CO3)cc2)c2ccc(OCC3CO3)cc2)ccc1OCC1CO1 (configuration not stated)
not listed: [1] | [4] | [5]
inactive: all other assays above

Nc1ccc(N)c2ccccc12
inactive: [9] | [3] | [7] | [8] | [10]
active: [2] 54.9 µM | [6] 24.5 µM

Oc1ccc2c(c1)-c1ccccc1C2
active: [2] 49 µM
inactive: [9] | [3] | [7] | [8]

Cc1nc(-c2ccc3c(c2)CCN(CCC2CCC(NC(=O)/C=C/c4ccc(F)cc4)CC2)CC3)no1 (configuration not stated)
inactive: [9] | [2] | [3] | [7] | [8] | [10]

CN1CCN(CCC(=O)N2c3ccccc3Sc3ccc(C(F)(F)F)cc32)CC1
active: [2] 19 µM
inactive: [3] | [7]

CSc1ccc2c(c1)C(N1CCN(C)CC1)Cc1ccccc1S2 (configuration not stated)
active: [2] 23.9 µM
inactive: [9] | [3] | [6] | [7]

CN1CCC(Nc2ncc3ncnc(Nc4ccc(F)c(Cl)c4)c3n2)CC1
active: [2] 26.8 µM | [5] 9.52 µM
inactive: [9] | [3] | [7] | [8] | [10]

O=[N+]([O-])c1cc(Cl)c(Cl)c(Cl)c1Cl
not listed: [1] | [2]
inactive: all other assays above

C=C(C)C(=O)OCC[N+](C)(C)C
not listed: [1]
inactive: all other assays above

CCCCCCCCCCCCCCCC(=O)OC[C@H](O)[C@H]1OC(=O)C(O)=C1O
inactive: [9] | [2] | [5] | [6] | [8] | [10]

CC1(C)CCC(C)(C)c2cc(C(=O)Nc3ccc(C(=O)O)cc3)ccc21
inactive: [9] | [4] | [5] | [6] | [7] | [10]
